NALP1 inh: NALP1 inhibition; S. cerevisiae NALP1/ASC/caspase-1 growth, X-gal OD620, 72 h; inhibition, % at 10 µM; 280,000 compounds, 0.61% hits; in the data active means inhibition mostly above about 24%, no sharp cut-off; inactive means mostly below about 32%
TIM10 inh: growth inhibitors of TIM10 yeast strain; 330,000 compounds, 1.4% hits; AID 463195; S. cerevisiae TIM10 strain growth, BacTiter-Glo luminescence, 24 h; inhibition, % at 10 µM;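 active means inhibition of 40% or more at the single tested concentration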;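 further: wild-type TIM10 isogenic control strain grown at permissive 25 °C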
tim23-1 inh: tim23-1 yeast growth inhibition; S. cerevisiae tim23-1 growth, BacTiter-Glo luminescence, 24 h; inhibition, % at 20 µM; 330,000 compounds, 1.3% hits;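 active means growth inhibition of the mutant yeast at or above 50%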;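 further: temperature-sensitive mutant grown at 25 °C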
tim10-1 inh: inhibits growth of tim10-1 mutant yeast | S. cerevisiae tim10-1 ts strain growth, BacTiter-Glo, 24 h | inhibition, % at 20 µM | 330,000 compounds, 2.2% hits | AID 463190;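 active means inhibition of at least 40%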;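 further: mutant grown at 25 °C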
NALP3 yeast inh: inhibitors of NALP3 inflammasome in yeast | inhibition, % at 10 µM | 330,000 compounds, 0.39% hits | AID 2825 | Yeast reconstituted NLRP3/ASC/caspase-1, beta-gal luminescence, 24 h;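 active means inhibition of 50% or more; inactive means inhibition below 50%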
TIM10 conf: TIM10 yeast growth inhibition, confirmed | shares compounds with TIM10 inh | inhibition, % at 10 µM | 4,600 compounds, 63% hits | S. cerevisiae tim10 strain growth, BacTiter-Glo luminescence, 24 h;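 active means inhibition of yeast growth at or above a set limit in either of two replicates at 10 µM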; further: this counterscreen used the strain with wild-type TIM10
A number is an active result; . = inactive; / = no result given. Only some compounds are listed: those with a hit (about 4% of all), similar ones and a draw of the others.

SMILES | NALP1 inh | TIM10 inh | tim23-1 inh | tim10-1 inh | NALP3 yeast inh | TIM10 conf
CC(C)(C)c1ccc(OCC(O)CN2CCOCC2)cc1 (stereo not drawn) | / | 48 | . | . | . | .
S=c1[nH]nc(-c2cccc(Cl)c2)n1/N=C/c1ccco1 | / | . | . | . | . | /
COc1ccc(Cl)cc1S(=O)(=O)NCc1ccncc1 | . | . | . | . | . | /
COCCN(C(=O)CSc1nnc(-c2cccs2)n1N)c1c(N)n(Cc2ccccc2)c(=O)[nH]c1=O | . | . | . | . | . | /
CCc1ccccc1NC(=S)N(Cc1ccco1)C(C)c1cccs1 (stereo not drawn) | . | 81 | . | . | . | .
O=C(COC(=O)CN1C(=O)C(=O)c2ccccc21)OCN1C(=O)c2ccccc2C1=O | . | 48 | . | . | . | .
COc1ccc(NC(=O)CSc2nnc(-c3ccncc3)o2)c([N+](=O)[O-])c1 | . | . | . | . | . | /
Cc1cccc(NC(=O)c2ccc3ccccc3n2)c1C | . | 44.9 | . | . | . | 31.9
Cc1ccc(Cl)cc1N1CCN(C(=O)c2ccc3nc[nH]c3c2)CC1 | . | 48 | . | . | . | 37
Nc1ncc2c(n1)-c1ccccc1CC2 | . | . | . | . | . | /
Cc1nc(C)c(C(=O)OCC(=O)NCc2ccccc2)s1 | / | . | . | . | . | /
O=C(N/N=C/c1ccc([N+](=O)[O-])s1)c1ccccc1 | . | . | . | . | . | /
CC(=O)Cc1nsc(NC(=O)c2cccc(F)c2)n1 | . | 50 | . | . | . | .
O=C(COC(=O)c1ccc([N+](=O)[O-])s1)Nc1ccccc1 | . | 46 | . | . | . | .
Cc1ccccc1C(=O)NNS(=O)(=O)c1cccc([N+](=O)[O-])c1 | . | . | . | . | . | /
COc1cc(C2CC(=O)Oc3cc(C)c(Br)c(C)c32)cc(OC)c1OC (stereo not drawn) | / | . | . | . | / | /
O=c1oc2c3c4c(cc2c2c1CCC2)OCCN4CCC3 | . | 41 | . | . | . | .
COc1ccc(OCC(=O)Nc2cc3c(cc2C(=O)O)OCCCO3)cc1 | . | . | . | . | . | /
CC(C)(C)n1nnnc1C(c1ccncc1)N(Cc1ccccc1)Cc1ccco1 (stereo not drawn) | . | 42 | . | . | . | .
FC(F)Oc1ccc(NC(=S)NCc2ccccc2)cc1Cl | . | 50 | . | . | . | 33
Cc1ccc2oc(C(=O)N3CCC(C(N)=O)(N4CCCCC4)CC3)c(C)c2c1 | . | . | . | . | . | /
Cc1ccc(O)c(C(=O)/C=C/c2ccc3c(c2)OCCCO3)c1 | . | 48.9 | . | . | . | 55.7
Cc1nnc(-c2ccccc2)nc1N1CCOCC1 | . | . | . | . | . | /
CSCC[C@H](NC(=O)[C@H](Cc1ccccc1)n1c(=O)[nH]c2ccccc2c1=O)C(=O)N1CCC[C@H]1C(=O)O | . | . | . | . | . | /
Cc1ccc(C)c(-c2nnc(NC(=O)Cc3ccccc3)o2)c1 | . | . | . | . | . | /
SMILES | NALP1 inh | TIM10 inh | tim23-1 inh | tim10-1 inh | NALP3 yeast inh | TIM10 conf
CCCN(CCC)Cc1cc2ccccc2c2c1COC2 | . | . | . | . | . | /
CC1CCCCC12NC(=O)N(CC(=O)NCCc1ccccc1)C2=O (stereo not drawn) | / | . | . | . | . | /
Cc1cc(=O)[nH]c(SCC(=O)NCc2ccco2)n1 | . | . | . | . | . | /
CC(C)c1ccccc1OCCNC(=S)NC(=O)c1cccnc1 | . | 45 | . | . | . | 44
Nc1nccnc1C(=O)OCC(=O)Nc1ccc2[nH]c(=O)[nH]c2c1 | / | . | . | . | . | /
CC1=CC(C)(C)NC(=S)N1c1cc(C)cc(C)c1 | . | 45 | . | . | . | .
CCCn1c(SCC(=O)Nc2ccccc2N2CCCCC2)nc2c1c(=O)n(C)c(=O)n2C | . | . | . | . | . | /
Cc1cc(Cl)c2oc(C(=O)N(CCO)Cc3ccccc3)c(C)c2c1 | . | . | . | . | . | /
CCOc1ccc(-n2cnc3scc(-c4ccc(OC)c(OC)c4)c3c2=O)cc1 | . | 41 | . | . | . | .
COc1ccc(CNC(=O)[C@@H](NC(=O)C2CCN(S(=O)(=O)c3ccc(C)cc3)CC2)C(C)C)cc1OC | . | . | . | . | . | /
CC(=O)Nc1ccc(OS(=O)(=O)c2ccccc2C)cc1 | . | . | . | . | . | /
Fc1cccc(/C=N/n2c(C3CCCCC3)n[nH]c2=S)c1 | . | 44 | . | . | . | 37

From PubChem BioAssay
